According to PubChem BioAssay (Tox21):
Where “and” joins values, the source holds several entries; their conditions need not be identical. Equal entries are not always repeated. Inconclusive results are not listed. The source holds several records for some structures; these can differ, active in one and inactive in another. Calls of active or inactive are those of the source. Calls come from the whole dose curve; as a rule, active = well fitted curve in the direction sought with a large enough effect in the repeat runs; inconclusive = weak or mixed curves; inactive = no such curve, though single readings can be large; an effect the other way counts as inactive or inconclusive.

Key:
[1] = A CellTox Green Cytotoxicity Assay to monitor cytotoxicity in HepG2 cells - 32 hour (AID 1224883); details: CellTox Green fluorescence; series mostly up to 76.8 µM; note: nearly all actives have a fitted effect of over 50% in size; note: potency is the fitted concentration of half-maximal effect
How it was run: (§1)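 Real-time cytotoxicity: fluorescence of a cell-impermeant cyanine dye binding DNA of dead HepG2 cells, measured repeatedly (0–40 h) during compound exposure at 37 C. Cells seeded 600/well with reagent, dosed after 5 h.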

[2] = A CellTox Green Cytotoxicity Assay to monitor cytotoxicity in HEK293 cells - 8 hour (AID 1224884); details: CellTox Green fluorescence; series mostly up to 76.8 µM; note: nearly all actives have a fitted effect of over 35% in size; note: potency is the fitted concentration of half-maximal effect
How it was run: (§2)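 Fluorescence from a DNA-binding dye excluded by viable cells was measured repeatedly in the same HEK293 wells (600 cells/well) during continuous compound exposure at 37 C. Each assay gives one read point: 0, 8, 16, 24, 32 or 40 h.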

[3] = qHTS RealTime-Glo MT Cell Viability Assay in HepG2 cells - 16 hour (AID 1224885); details: RealTime-Glo luminescence; series mostly up to 76.8 µM; note: nearly all actives have a fitted effect of over 50% in size; note: potency is the fitted concentration of half-maximal effect
How it was run: (§3)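 Cell number in HepG2 cultures estimated from NanoLuc luminescence generated by metabolic reduction of a prosubstrate by living cells. The homogeneous, nonlytic format allowed repeated reads at 0, 8, 16, 24, 32 and 40 h of compound exposure.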

[4] = qHTS RealTime-Glo MT Cell Viability Assay in HEK293 cells - 24 hour (AID 1224886); details: RealTime-Glo luminescence; series mostly up to 76.8 µM; note: nearly all actives have a fitted effect of over 50% in size; note: potency is the fitted concentration of half-maximal effect
How it was run: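 Homogeneous bioluminescent viability format in HEK293 cells (600 cells/well). Following 5 h at 37 C/5% CO2, 23 nL compound was pintooled; the signal was measured repeatedly during 40 h incubation.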

[5] = qHTS RealTime-Glo MT Cell Viability Assay in HEK293 cells - 8 hour (AID 1224887); details: RealTime-Glo luminescence; series mostly up to 76.8 µM; note: nearly all actives have a fitted effect of over 50% in size; note: potency is the fitted concentration of half-maximal effect
How it was run: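 Luminescence, which tracks viable cell number through reduction of the prosubstrate to a NanoLuc substrate, was read over continuous 37 C culture. Cells (600/well) were premixed with reagent and rested 5 h before 23 nL of compound in DMSO was pinned.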

[6] = A CellTox Green Cytotoxicity Assay to monitor cytotoxicity in HEK293 cells - 16 hour (AID 1224888); details: CellTox Green fluorescence; series mostly up to 76.8 µM; note: nearly all actives have a fitted effect of over 35% in size; note: potency is the fitted concentration of half-maximal effect
How it was run: as §2

[7] = qHTS RealTime-Glo MT Cell Viability Assay in HepG2 cells - 0 hour (AID 1224889); details: RealTime-Glo luminescence; series mostly up to 76.8 µM; note: nearly all actives have a fitted effect of over 50% in size; note: potency is the fitted concentration of half-maximal effect
How it was run: as §3

[8] = A CellTox Green Cytotoxicity Assay to monitor cytotoxicity in HepG2 cells - 8 hour (AID 1224890); details: CellTox Green fluorescence; series mostly up to 76.8 µM; note: nearly all actives have a fitted effect of over 45% in size; note: potency is the fitted concentration of half-maximal effect
How it was run: as §1

[9] = qHTS assay to identify small molecule antagonists of the estrogen receptor alpha (ER-alpha) signaling pathway using the BG1 cell line in the presence of 0.1 nM 17-beta-estradiol - cell viability counter screen (AID 1259241); details: VM7Luc4E2 (BG1) viability, CellTiter-Fluor protease, 22 h, 0.1 nM estradiol agonist added; series mostly up to 92.4 µM; note: nearly all actives have a fitted effect of over 40% in size
How it was run: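 Live-cell protease activity (CellTiter-Fluor fluorescence, 30 min) was read in the same wells after VM7Luc4E2 cells had been exposed to compounds with 0.1 nM 17beta-estradiol for 22 hr at 37C.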

[10] = A CellTox Green Cytotoxicity Assay to monitor cytotoxicity in HepG2 cells - 0 hour (AID 1224882); details: CellTox Green fluorescence; series mostly up to 76.8 µM; note: nearly all actives have a fitted effect of over 35% in size; note: potency is the fitted concentration of half-maximal effect
How it was run: as §1

Measured: Potency

O=C(O)c1ccc2cc(C(=O)O)ccc2c1
not listed: [10]
inactive: all other assays above

ClCCl
inactive: [10] | [4] | [6] | [7] | [8]

Cc1cccc2cccnc12
not listed: [1] | [5] | [9]
inactive: all other assays above

CCCCCC/C=C\CCCCCCCC(=O)O
not listed: [10]
inactive: all other assays above

OC12N=C(c3ccccc3)SC1Cc1cc(Cl)ccc12 (stereo not drawn)
not listed: [1] | [4] | [8]
inactive: all other assays above

O=C(O)c1cc(=O)c2ccccc2o1
not listed: [10]
inactive: all other assays above

CCC(C)[O-].CCC(C)[O-].CCOC(=O)/C=C(/C)[O-].[Al+3]
not listed: [10]
inactive: all other assays above

COC(=O)C1=C(C)NC(C)=C(C(=O)OCCN2CCN(C(c3ccccc3)c3ccccc3)CC2)C1c1cccc([N+](=O)[O-])c1 (stereo not drawn)
inactive: [10] | [2] | [6] | [7]

COc1cc(S(=O)(=O)O)c(C)cc1N=Nc1c(O)ccc2cc(S(=O)(=O)O)ccc12
inactive: [10] | [4] | [5] | [6]

CC(=O)c1ccc(C(C)=O)cc1
not listed: [1] | [2] | [8]
inactive: all other assays above

OC1CCCc2ccccc21 (stereo not drawn)
not listed: [1] | [2]
inactive: all other assays above

O=C(/C=C/c1ccccc1)OC/C=C/c1ccccc1
inactive: [10] | [4] | [6] | [7] | [8]

CCOc1ccc2ccccc2c1C(=O)N[C@@H]1C(=O)N2[C@@H]1SC(C)(C)[C@@H]2C(=O)O
not listed: [8] | [9] | [10]
inactive: all other assays above

CCCCCC(C)OC(=O)COc1ccc(Cl)c2cccnc12 (stereo not drawn)
inactive: [10] | [2] | [6] | [7] | [9]

Sc1nc2ccccc2s1
not listed: [1] | [2] | [6]
inactive: all other assays above

CN(C)[C@@H](CCOc1cccc2ccccc12)c1ccccc1
inactive: [10] | [2] | [7] | [9]

CN1CCN2c3ccccc3Cc3ccccc3C2C1 (stereo not drawn)
not listed: [1] | [3] | [5]
inactive: all other assays above

O=C(Oc1ccccc1)Oc1ccccc1
not listed: [1] | [3] | [9]
inactive: all other assays above

CN1CCCCC1CCN1c2ccccc2Sc2ccc(S(C)=O)cc21 (stereo not drawn)
not listed: [1] | [2] | [4]
inactive: all other assays above

COc1cccc2c1C(=O)c1c(O)c3c(c(O)c1C2=O)C[C@@](O)(C(C)=O)C[C@@H]3O[C@H]1C[C@H](N)[C@H](O)[C@H](C)O1
inactive and 30.1 nM (active): [1]
active: [2] 39.1 µM | [3] 43.9 µM and 23.9 µM | [4] 110 nM and 4.8 nM | [5] 15.6 µM and 21.3 µM | [6] 39.1 µM | [8] 55.3 µM
inactive: [7]

O=C1OC2(c3ccc(O)cc3Oc3cc(O)ccc32)c2ccc(N=C=S)cc21
active: [10] 15.8 µM | [2] 15.8 µM | [6] 12.5 µM | [7] 22.3 µM
inactive: [9]

CCN1C(=O)c2ccccc2C1Nc1ccc(OCCN2CCCCC2)cc1 (stereo not drawn)
active: [4] 4.77 µM
not listed: [1] | [5]
inactive: all other assays above
